Data on 42 sequences can be found in PMC7819943, “Rice protein-binding microarrays: a tool to detect cis-acting elements near promoter regions in rice”.

The full ranking holds about 35,000 sequences; the median of “fluorescence intensity (a.u.)” is about 10,000, and the highest 2% start at about 52,000. The sample holds the highest values, similar sequences and a random draw of the others, so the mix is not that of the screen.

This experiment concerns the target T1, OsWOX13 (Oryza sativa, UniProt Q5QMM3 1-267).
T1 sequence: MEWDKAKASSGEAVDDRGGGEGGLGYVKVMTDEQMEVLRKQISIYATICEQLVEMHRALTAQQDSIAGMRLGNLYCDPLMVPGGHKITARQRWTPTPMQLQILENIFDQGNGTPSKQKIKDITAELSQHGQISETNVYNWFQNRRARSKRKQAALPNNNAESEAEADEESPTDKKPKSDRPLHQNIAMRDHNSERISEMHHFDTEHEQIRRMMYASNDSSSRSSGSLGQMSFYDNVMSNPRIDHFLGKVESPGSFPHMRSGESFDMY
Put plainly: protein-binding microarray (RPBM); PBS, 2% BSA, 51.3 ng/ul salmon testes DNA, 50 uM zinc acetate, 200 nM TF, 25 C, 1 h; high values mean tight binding. The following applies: protein: recombinant; tags: N-terminal polyhistidine and DsRed monomer fusion (pET32a); label: CyDye5-dUTP incorporated in the synthesized complementary strand; 3' TTTTT single-stranded linker to array surface; dsDNA, one strand shown. In a few lines:
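Using Ni–NTA, transcription factors fused N-terminally to polyhistidine and DsRed were purified after expression in E. coli BL21-CodonPlus. These were incubated at 200 nM with a blocked, double-stranded custom Agilent array for 1 h at 25 °C in a buffer containing 50 µM zinc acetate, and the array was washed. The binding signal is per-feature fluorescence intensity (arbitrary units) on an Axon 4000B scanner.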
On to “GTGTTGAATGCACTGATTTGTTCAGTGTCTGAGATTGATGCGGAGTCACCTAGTGCAG”, for which the binding signal was 13100 fluorescence intensity (a.u.). The value for “TGTTGATTATAATTAAACACAACAAACAGACTCGAAGCAACGGAGTCACCTAGTGCAG” was 48200 fluorescence intensity (a.u.); that for “CCTGCATCATCAATCTGCCTACATATCGATCGATTGATCTCGGAGTCACCTAGTGCAG” was 4630 fluorescence intensity (a.u.); that for “AAAATTTAATTGATTATATGCTAATAACTTTCTTGTTTTGCGGAGTCACCTAGTGCAG” was 51600 fluorescence intensity (a.u.). With “TCTAATTTCTTCCCTTGCAGATTGATCTTGTTAGTGAGCCCGGAGTCACCTAGTGCAG”, the binding signal is 20700 fluorescence intensity (a.u.). The value for “CTGATTAGCATGCAGGATAGGAACTGATCTGTACTTGTCGCGGAGTCACCTAGTGCAG” was 22300 fluorescence intensity (a.u.); that for “ATTAATTGATGCTTTGCTTGATTACTTGAGTCAGATCCAGCGGAGTCACCTAGTGCAG” was 63200 fluorescence intensity (a.u.). The figure for “ATATAATAGCTAATCAAACACTAGTCCGAAGACGTAGTATCGGAGTCACCTAGTGCAG” is 21700 fluorescence intensity (a.u.); for “TTAAATTGTTAATACCTCTGTATATCATCCGATCTACGTACGGAGTCACCTAGTGCAG” it is 19600 fluorescence intensity (a.u.). The value for “GTTGATTTCACGACCTGCTCGCTGAGGAATGGAGGTCCAGCGGAGTCACCTAGTGCAG” was 3180 fluorescence intensity (a.u.). Turning to “CTGATTTGACTGAATGAATGAATTAATTAATGAGATGTATCGGAGTCACCTAGTGCAG”, the binding signal was 61600 fluorescence intensity (a.u.). The value for “TGCATTGATTTGGTATAATTGACCATGCTTTGCGATGCAACGGAGTCACCTAGTGCAG” was 57700 fluorescence intensity (a.u.). The figure for “GATTTAATTTATTTTGGTAATGATTTGTGGATGATTTTGGCGGAGTCACCTAGTGCAG” is 31600 fluorescence intensity (a.u.). The figure for “TTTAATTGATGGAGCGGTAATGGTAATAGTTCTTCACTCACGGAGTCACCTAGTGCAG” is 57300 fluorescence intensity (a.u.); for “TTTAATTGTATTAACACTCGTGAGAATGATACATGAGATCCGGAGTCACCTAGTGCAG” it is 29000 fluorescence intensity (a.u.).

Consider “ATGAAATGATTTGATTGAAATATTATGAAATGATTTGAGACGGAGTCACCTAGTGCAG”, for which the binding signal was 39500 fluorescence intensity (a.u.). The value for “CTTAACAACTGAACTGATTGAGACAGTAGATGAAATGGAACGGAGTCACCTAGTGCAG” was 21400 fluorescence intensity (a.u.). The figure for “CAAGATTGGGCGAGGGAGGGAGGAGTCCAGATCCTGCCTCCGGAGTCACCTAGTGCAG” is 3250 fluorescence intensity (a.u.); for “AGTTATTGACAGTGACTAATCTACCTAATCCGTAGATTAACGGAGTCACCTAGTGCAG” it is 12500 fluorescence intensity (a.u.).

As to “CTGATTGAAATTGAAAGTTTGATTGAAATTGAAACGATGCCGGAGTCACCTAGTGCAG”, the binding signal was 65300 fluorescence intensity (a.u.).

Turning to “CCTAAATTATTCTAAAATTAAAATGTTAATGGGGAAGTATCGGAGTCACCTAGTGCAG”, the binding signal is 19900 fluorescence intensity (a.u.). The figure for “TATAAATTTAGTCAAATTTAAAGCAGTTTGATTTTGACCACGGAGTCACCTAGTGCAG” is 26800 fluorescence intensity (a.u.); for “AGTACAAATGACGGATTAATTAGGCTTAATAAATTCGTCTCGGAGTCACCTAGTGCAG” it is 19200 fluorescence intensity (a.u.); for “CATCCAAATTGGCAAAGGCCGCCTCTTTCTTTAATTAACCCGGAGTCACCTAGTGCAG” it is 14100 fluorescence intensity (a.u.). The figure for “GGGTGTGTAAGGGTAGGTGGAGGGGTGGGTGATGCGAGATCGGAGTCACCTAGTGCAG” is 4470 fluorescence intensity (a.u.).

“GTAGTTCTTGATGTATTTCAATTAGAACCTTAATTTTCCACGGAGTCACCTAGTGCAG”: the binding signal is 3390 fluorescence intensity (a.u.). The value for “AAAGCATTCATGTTAATTTTCTCCTAACTCAAATCGAATGCGGAGTCACCTAGTGCAG” was 3260 fluorescence intensity (a.u.); that for “ATTATTTGATTGTGGTTTAATTGTTGGTGCAACAGGGTTACGGAGTCACCTAGTGCAG” was 47900 fluorescence intensity (a.u.). The value for “GAATAATTATTACACAATGCTAATTAATTTCACAATATTGCGGAGTCACCTAGTGCAG” was 38800 fluorescence intensity (a.u.); that for “AGTTCCCTCTAATTATAATTATAATGTCCTTGGTTTAGGACGGAGTCACCTAGTGCAG” was 16200 fluorescence intensity (a.u.). “GAATGGTCCAACAAGGAGACTGAGGAATGGTCAACACATTCGGAGTCACCTAGTGCAG”: the binding signal is 59700 fluorescence intensity (a.u.). Regarding “AATGTTTTAATCACATTGATTAGCAACTAATTAATCTTAGCGGAGTCACCTAGTGCAG”, the binding signal was 47100 fluorescence intensity (a.u.). Take “GTCCCAATGATTGCCAGCCCCGGTGGACGGGTGTAGAAGCCGGAGTCACCTAGTGCAG”: the binding signal is 38100 fluorescence intensity (a.u.). On to “AGATAGATTAATATATGATAAATCACTAATATCAAATTTACGGAGTCACCTAGTGCAG”, for which the binding signal was 5780 fluorescence intensity (a.u.). The figure for “CACTTAATCATATTCATCATATTCAAACGGGACCTAAGGGCGGAGTCACCTAGTGCAG” is 8880 fluorescence intensity (a.u.). For “GCAATAATAATTACTGATAGCCACCACTATCAATAATAATCGGAGTCACCTAGTGCAG”, the binding signal was 12600 fluorescence intensity (a.u.). The figure for “TAAACTCCAAGTTGATTATCCAACGAATCGTAGCCTCGAGCGGAGTCACCTAGTGCAG” is 5690 fluorescence intensity (a.u.); for “ACTCCACACACTGATCAACACTAATCAGCATGTACATTTGCGGAGTCACCTAGTGCAG” it is 4090 fluorescence intensity (a.u.); for “TTGATTGATTTGTTTGCACTCCATGAAATAAGTGAGGGCTCGGAGTCACCTAGTGCAG” it is 65200 fluorescence intensity (a.u.). Turning to “TTGATATTCTTTATATGATTATATAGGATTGGTCTCCCTCCGGAGTCACCTAGTGCAG”, the binding signal was 3530 fluorescence intensity (a.u.). The figure for “ACTATTGGAGTATGGTGCGTGATTGTCCACAATTTATTCACGGAGTCACCTAGTGCAG” is 3150 fluorescence intensity (a.u.); for “CTGCTTAATTACTTCAGCCTTTACACATCAGCATATCATACGGAGTCACCTAGTGCAG” it is 8250 fluorescence intensity (a.u.).
